10 compounds from article PMC5540273 (PLoS ONE, 2017) can be followed below.

Like-named read-outs stand apart in the source and are kept apart here.

One experiment relates to AAK1. As to conditions: n = 1.
A further experiment deals with ABL1-nonphosphorylated. As to conditions: concentration: 1 μM, replicates: in singlicate; n = 1.
The subject of a further experiment is ABL1-phosphorylated. The settings on record: concentration: 1 μM, replicates: in singlicate; n = 1.
Another experiment has as its system ABL2. As to conditions: concentration: 1 μM, replicates: in singlicate; n = 1.
Another experiment concerns ACVR1B. As to conditions: concentration: 1 μM, replicates: in singlicate; n = 1.
Another experiment concerns ACVR1. As to conditions: concentration: 1 μM, replicates: in singlicate; n = 1.
The test system of the next experiment is ACVR2A. As to conditions: concentration: 1 μM, replicates: in singlicate; n = 1.
Another experiment relates to ACVR2B. As to conditions: concentration: 1 μM, replicates: in singlicate; n = 1.
For the next experiment, the system named is ACVRL1. As to conditions: concentration: 1 μM, replicates: in singlicate; n = 1.
The subject of another experiment is T1, ADCK3.
T1 construct: gene CABC1
As to conditions: concentration: 1 μM, replicates: in singlicate; n = 1.

Another experiment deals with ADCK4. The settings on record: concentration: 1 μM, replicates: in singlicate; n = 1.
For a further experiment, the system named is AKT1. As to conditions: concentration: 1 μM, replicates: in singlicate; n = 1.
Another experiment has as its system AKT2. As to conditions: concentration: 1 μM, replicates: in singlicate; n = 1.
For the next experiment, the system named is AKT3. The settings on record: concentration: 1 μM, replicates: in singlicate; n = 1.
The test system of another experiment is ALK. The settings on record: concentration: 1 μM, replicates: in singlicate; n = 1.
In another experiment the test system is T2, AMPK-alpha1.
T2 construct: gene PRKAA1
The settings on record: concentration: 1 μM, replicates: in singlicate; n = 1.

A further experiment relates to T3, AMPK-alpha2.
T3 construct: gene PRKAA2
The settings on record: concentration: 1 μM, replicates: in singlicate; n = 1.

Another experiment concerns ANKK1. The settings on record: concentration: 1 μM, replicates: in singlicate; n = 1.
Another experiment has as its system T4, ARK5.
T4 construct: gene NUAK1
The settings on record: concentration: 1 μM, replicates: in singlicate; n = 1.

The next experiment concerns T5, ASK1.
T5 construct: gene MAP3K5
The settings on record: concentration: 1 μM, replicates: in singlicate; n = 1.

[1] abbreviates: concentration: 1 μM, replicates: in singlicate.
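Further: KINOMEscan kinase panel screen.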

As to `COc1ccc(C)c(Nc2ccnc(Nc3ccc(-c4cnc[nH]4)cc3)n2)c1.Cl` [GW784041], the “%Inh” value in the experiment on AAK1 (setting [1]) was 29%; in the experiment with ABL1-nonphosphorylated, 95.4%; in the experiment with ABL1-phosphorylated it was 97.1%; in the experiment with ABL2 it was 92.8%; in the experiment on ACVR1B, 74%; in the experiment with ACVR1, 99%. Besides, the “%Inh” value with ACVR2A is on record as 93.5%; in the experiment on ACVR2B, 93.3%; in the experiment on ACVRL1, 91.7%; in the experiment with ADCK3 it was 40%; in the experiment with ADCK4, 53%; in the experiment on AKT1, 14%. In addition, the “%Inh” value with AKT2 was 0%; in the experiment on AKT3, 8%; in the experiment with ALK, 0%; in the experiment on AMPK-alpha1, 30%; in the experiment with AMPK-alpha2 it was 0%; with ANKK1, 0%. Besides, the “%Inh” value is 99.3% with ARK5 and 0% with ASK1.

On to `Cc1cccc(Nc2nc(N[C@H]3CCCC[C@H]3N)ncc2C(N)=O)c1.Cl` [GSK986310], for which the “%Inh” value with AAK1 (setting [1]) is recorded as 55%; in the experiment with ABL1-nonphosphorylated, 0%; in the experiment on ABL1-phosphorylated it was 8%; in the experiment with ABL2 it was 24%; in the experiment on ACVR1B, 0%; with ACVR1 it was 5%. For the same compound, the “%Inh” value with ACVR2A is reported as 0%; in the experiment with ACVR2B it was 11%; with ACVRL1, 0%; in the experiment on ADCK3, 17%; in the experiment with ADCK4, 29%; in the experiment on AKT1, 0%. Further, the “%Inh” value is on record as 28% with AKT2; 0% in the experiment on AKT3; 61% in the experiment on ALK; 39% in the experiment with AMPK-alpha1; 29% with AMPK-alpha2; 95.7% with ANKK1. Moreover, the results for the “%Inh” value with ARK5 and with ASK1 were 40% and 0%, respectively.

`CNc1nccc(-c2ccc3c(N)n[nH]c3c2)n1` [GSK2206003]: the “%Inh” value was determined as 74% in the experiment with AAK1 (setting [1]); 7% in the experiment with ABL1-nonphosphorylated; 3% in the experiment on ABL1-phosphorylated; 20% with ABL2; 10% with ACVR1B; 7% in the experiment with ACVR1. Besides, the “%Inh” value came to 8% with ACVR2A; 67% with ACVR2B; 0% in the experiment with ACVRL1; 1% in the experiment on ADCK3; 26% with ADCK4; 0% with AKT1. Further, the “%Inh” value in the experiment with AKT2 was 0%; with AKT3, 0%; with ALK, 33%; in the experiment with AMPK-alpha1, 0%; in the experiment with AMPK-alpha2, 0%; in the experiment with ANKK1, 33%. For the same compound, the “%Inh” value with ARK5 and in the experiment on ASK1 was 0% each time.

With `Cc1cccc(Nc2nc(NCCN)ncc2C(N)=O)c1` [GSK1292139], the “%Inh” value with AAK1 (setting [1]) was 78%; with ABL1-nonphosphorylated it was 5%; in the experiment with ABL1-phosphorylated, 28%; with ABL2, 0%; with ACVR1B, 0%; in the experiment on ACVR1, 0%. In addition, the “%Inh” value is recorded as 0% in the experiment on ACVR2A; 0% in the experiment on ACVR2B; 0% in the experiment on ACVRL1; 5% in the experiment on ADCK3; 42% with ADCK4; 0% in the experiment with AKT1. Moreover, the “%Inh” value in the experiment on AKT2 came out at 0%; with AKT3, 0%; with ALK, 46%; with AMPK-alpha1 it was 0%; in the experiment with AMPK-alpha2 it was 0%; in the experiment with ANKK1, 94.9%. Also, the “%Inh” value with ARK5 is listed as 64%; in the experiment with ASK1 it was 0%.

As to `Cl.O=C(Nc1ccc(Oc2ccc3[nH]c(NC(=O)c4ccco4)nc3c2)cc1)Nc1cc(C(F)(F)F)ccc1F` [GW683134], the “%Inh” value is recorded as 5% in the experiment on AAK1 (setting [1]); 96.1% in the experiment with ABL1-nonphosphorylated; 76% in the experiment with ABL1-phosphorylated; 97.9% in the experiment with ABL2; 0% with ACVR1B; 0% in the experiment with ACVR1. The “%Inh” value in the experiment with ACVR2A is reported as 4%; in the experiment with ACVR2B it was 0%; in the experiment with ACVRL1, 0%; in the experiment with ADCK3, 0%; in the experiment on ADCK4 it was 0%; in the experiment with AKT1, 0%. Further, the “%Inh” value is 12% in the experiment with AKT2; 0% in the experiment with AKT3; 27% in the experiment with ALK; 0% with AMPK-alpha1; 16% in the experiment on AMPK-alpha2; 1% in the experiment on ANKK1. Further, the “%Inh” value in the experiment on ARK5 is 12%; in the experiment on ASK1, 0%.

As to `Cc1ccc(O)cc1Nc1ccnc2cc(-c3ccc(CN4CCCCC4)o3)ccc12` [GW557777], the “%Inh” value worked out at 10% with AAK1 (setting [1]); 100% with ABL1-nonphosphorylated; 99.9% in the experiment on ABL1-phosphorylated; 100% with ABL2; 79% in the experiment with ACVR1B; 99.4% in the experiment on ACVR1. The “%Inh” value is reported as 18% with ACVR2A; 94.7% in the experiment on ACVR2B; 90.3% with ACVRL1; 4% in the experiment on ADCK3; 88% in the experiment on ADCK4; 0% with AKT1. The “%Inh” value in the experiment with AKT2 is recorded as 3%; in the experiment on AKT3, 0%; in the experiment with ALK, 0%; in the experiment with AMPK-alpha1, 0%; in the experiment with AMPK-alpha2 it was 0%; with ANKK1, 0%. Besides, the entries for the “%Inh” value in the experiment on ARK5 and in the experiment with ASK1 were 0% and 37%, respectively.

For `O=C(O)C(F)(F)F.O=c1[nH]ccc2nc(N[C@@H]3CCNC3)nc(Nc3cc(Cl)cc(Cl)c3)c12` [GSK2188764], the “%Inh” value in the experiment on AAK1 (1 µM) amounted to 89%; in the experiment with ABL1-nonphosphorylated, 9%; in the experiment on ABL1-phosphorylated, 11%; in the experiment with ABL2, 0%; in the experiment with ACVR1B it was 0%; in the experiment with ACVR1, 0%. Moreover, the “%Inh” value with ACVR2A is listed as 0%; with ACVR2B, 0%; with ACVRL1 it was 0%; in the experiment with ADCK3, 25%; with ADCK4, 14%; in the experiment on AKT1, 0%. For the same compound, the “%Inh” value with AKT2 was determined as 0%; with AKT3, 0%; with ALK, 90.5%; in the experiment on AMPK-alpha1, 87%; in the experiment on AMPK-alpha2, 90%; with ANKK1 it was 97.1%. In addition, the “%Inh” value in the experiment with ARK5 was found to be 99.5%; in the experiment on ASK1, 0%.

With `Cc1ccc(C)c(NC(=O)Nc2ccc(C)c(-c3ccc(C(=O)Nc4ccncc4)cc3)c2)c1` [GSK1398473], the “%Inh” value is given as 11% in the experiment on AAK1 (setting [1]); 0% in the experiment with ABL1-nonphosphorylated; 0% in the experiment on ABL1-phosphorylated; 14% in the experiment on ABL2; 0% in the experiment with ACVR1B; 18% in the experiment with ACVR1. For the same compound, the “%Inh” value came to 0% in the experiment on ACVR2A; 3% in the experiment with ACVR2B; 0% in the experiment on ACVRL1; 14% in the experiment on ADCK3; 25% in the experiment with ADCK4; 0% with AKT1. Moreover, the “%Inh” value in the experiment on AKT2 is 0%; with AKT3, 0%; in the experiment with ALK, 38%; in the experiment on AMPK-alpha1, 15%; in the experiment on AMPK-alpha2 it was 0%; in the experiment with ANKK1, 0%. Moreover, the entries for the “%Inh” value in the experiment with ARK5 and with ASK1 were 17% and 0%, respectively.

As for `Nc1ncnc2scc(-c3ccc(NC(=O)Cc4cc(F)ccc4F)cc3)c12.O=C(O)C(F)(F)F` [SB-731254-M], the “%Inh” value was determined as 10% with AAK1 (setting [1]); 80% in the experiment with ABL1-nonphosphorylated; 50% in the experiment with ABL1-phosphorylated; 9% with ABL2; 14% in the experiment on ACVR1B; 0% in the experiment with ACVR1. For the same compound, the “%Inh” value in the experiment on ACVR2A is reported as 24%; with ACVR2B, 1%; in the experiment on ACVRL1, 0%; in the experiment on ADCK3, 16%; in the experiment on ADCK4 it was 3%; in the experiment on AKT1, 0%. Moreover, the “%Inh” value with AKT2 is 0%; with AKT3, 9%; in the experiment with ALK, 18%; in the experiment on AMPK-alpha1, 18%; in the experiment on AMPK-alpha2 it was 11%; in the experiment with ANKK1 it was 49%. For the same compound, the “%Inh” value with ARK5 is 2%; in the experiment with ASK1 it was 10%.

Consider `Cn1cc(-c2ccc3c(c2)CCN3C(=O)Cc2cc(F)cc(F)c2F)c2c(N)ncnc21` [GSK2634140], for which the “%Inh” value in the experiment on AAK1 (setting [1]) was 0%; in the experiment on ABL1-nonphosphorylated it was 82%; with ABL1-phosphorylated it was 29%; in the experiment on ABL2 it was 57%; in the experiment with ACVR1B, 15%; with ACVR1, 0%. Further, the “%Inh” value in the experiment on ACVR2A worked out at 0%; in the experiment with ACVR2B it was 0%; in the experiment on ACVRL1, 0%; in the experiment on ADCK3, 6%; with ADCK4 it was 19%; in the experiment on AKT1, 0%. The “%Inh” value with AKT2 is on record as 0%; with AKT3 it was 0%; in the experiment on ALK, 8%; in the experiment on AMPK-alpha1, 18%; in the experiment on AMPK-alpha2 it was 13%; with ANKK1, 12%. The “%Inh” value is 20% in the experiment on ARK5 and 0% in the experiment with ASK1.
